Records with an inconclusive call do not appear. Entries that show only a call come without a potency. Active and inactive are the calls of the source. Unless noted, calls follow the shape of the dose curve; as a rule, active = well fitted curve in the direction sought with a large enough effect in the repeat runs; inconclusive = weak or mixed curves; inactive = no such curve, though single readings can be large; an effect the other way counts as inactive or inconclusive.
Assays:
[1] = A CellTox Green Cytotoxicity Assay to monitor cytotoxicity in HEK293 cells - 32 hour (AID 1224881); also: nearly all actives have a fitted effect of over 40% in size
In short: (§1)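 HEK293 cells, 600/well, were preincubated 5 hours and then exposed to compounds at 37 C for up to 40 hours. A cell-impermeant cyanine dye staining dead-cell DNA was read by fluorescence at 0, 8, 16, 24, 32 and 40 h time points.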

[2] = A CellTox Green Cytotoxicity Assay to monitor cytotoxicity in HepG2 cells - 0 hour (AID 1224882); also: nearly all actives have a fitted effect of over 35% in size
In short: (§2)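 HepG2 cells, 600/well, preincubated 5 h with CellTox Green dye, then exposed to Tox21 compounds in DMSO at 37 C for up to 40 h. Dead-cell DNA fluorescence read at the indicated time point.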

[3] = A CellTox Green Cytotoxicity Assay to monitor cytotoxicity in HepG2 cells - 32 hour (AID 1224883); also: nearly all actives have a fitted effect of over 50% in size; also: potency is read from the fitted curve at half-maximal effect
In short: as §2

[4] = A CellTox Green Cytotoxicity Assay to monitor cytotoxicity in HEK293 cells - 8 hour (AID 1224884); also: nearly all actives have a fitted effect of over 35% in size
In short: as §1

[5] = qHTS RealTime-Glo MT Cell Viability Assay in HepG2 cells - 16 hour (AID 1224885); also: nearly all actives have a fitted effect of over 50% in size
In short: (§3)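 Compound treatment began 5 h after plating HepG2 cells (600/well) with NanoLuc luciferase and prosubstrate. Plates stayed at 37 C for 40 h; luminescence was captured at six time points, 0 h through 40 h.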

[6] = qHTS RealTime-Glo MT Cell Viability Assay in HEK293 cells - 24 hour (AID 1224886); also: top concentration of the series differs between compounds; nearly all actives have a fitted effect of over 50% in size
In short: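 Quantitative high-throughput screen of the Tox21 10K library in HEK293: cells and RealTime-Glo reagents plated together, compound added at 5 h, luminescence monitored through 40 h at 37 C.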

[7] = qHTS RealTime-Glo MT Cell Viability Assay in HEK293 cells - 8 hour (AID 1224887); also: top concentration of the series differs between compounds; nearly all actives have a fitted effect of over 50% in size
In short: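 600 cells/well were plated with the nonlytic NanoLuc/prosubstrate reagent, pre-incubated 5 h, then given 23 nL of compound in DMSO. Incubation at 37 C for 40 h, with luminescence from viable-cell-reduced substrate read repeatedly from 0 h.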

[8] = A CellTox Green Cytotoxicity Assay to monitor cytotoxicity in HepG2 cells - 8 hour (AID 1224890); also: nearly all actives have a fitted effect of over 45% in size
In short: as §2

[9] = qHTS assay to identify small molecule antagonists of the estrogen receptor alpha (ER-alpha) signaling pathway using the BG1 cell line in the presence of 0.1 nM 17-beta-estradiol - cell viability counter screen (AID 1259241); also: nearly all actives have a fitted effect of over 40% in size
In short: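 VM7Luc4E2 cells (endogenous full-length ER-alpha, 4xERE-luciferase), cultured 5 days in charcoal-stripped serum, exposed to compounds with 0.1 nM 17beta-estradiol (final) for 22 hr at 37C. Viability read in same wells as live-cell protease fluorescence after 30 min.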

[10] = qHTS assay to identify small molecule antagonists of the androgen receptor (AR) signaling pathway using the MDA cell line in the presence of 0.5 nM R1881 - cell viability counter screen (AID 1259242); also: nearly all actives have a fitted effect of over 45% in size
In short: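 MDA-kb2 cells (MMTV-luciferase, AR/GR responsive) were treated with compounds plus 0.5 nM R1881 (final) for 16 hr at 37C, 0% CO2. Viability was then read in the same wells as live-cell protease fluorescence (CellTiter-Fluor, 30 min).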

[11] = molecular target: Androgen receptor (Homo sapiens) (UniProt P10275); assay: qHTS assay to identify small molecule antagonists of the androgen receptor (AR) signaling pathway using the MDA cell line in the presence of 0.5 nM R1881 (AID 1259243)
In short: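 MDA-kb2 cells (MMTV-luciferase, responsive to AR and GR) at 3,000/well, rested 5 h at 37C, 0% CO2, then given compounds plus 0.5 nM R1881 (final) for 16 hr. Luciferase read with ONE-Glo after 30 min at room temperature.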

[12] = molecular target: Estrogen receptor (Homo sapiens) (UniProt P03372); assay: qHTS assay to identify small molecule antagonists of the estrogen receptor alpha (ER-alpha) signaling pathway using the BG1 cell line in the presence of 0.1 nM 17-beta-estradiol (AID 1259244); also: nearly all actives have a fitted effect of over 50% in size; also: potency is read from the fitted curve at half-maximal effect
In short: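 VM7Luc4E2 cells (endogenous full-length ER-alpha, 4×ERE-luciferase), kept 5 days in phenol red-free, charcoal-stripped FBS medium; 4,000 cells/well. Compounds added with 0.1 nM (final) 17beta-estradiol, 22 hr at 37C; luminescence read with ONE-Glo after 30 min.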

[13] = qHTS assay to identify small molecule phospholipidosis (PLD) inducers (AID 1259344; active = well fitted curve in the direction sought with a large enough effect; an effect the other way counts as inactive or inconclusive; also: potency is read from the fitted curve at half-maximal effect)
In short: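 Quantitative HTS in HepG2: compound plus LipidTOX Red dye for 24 h, paraformaldehyde fixation with Hoechst 33342, widefield high-content imaging; amiodarone as positive and DMSO as negative control.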

[14] = qHTS assay to identify small molecule HDAC inhibitors - cell viability counter screen (AID 1259365)
In short: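 Wild-type HCT-116 cells, 1,500/well, cultured overnight, then compound-treated 2 h at 37 C. Viability measured as ATP luminescence with CellTiter-Glo after 30 min at room temperature.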

[15] = qHTS assay to identify small molecule agonists of the sonic hedgehog signaling (Shh) pathway - cell viability counter screen (AID 1259366); also: nearly all actives have a fitted effect of over 50% in size
In short: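 NIH/3T3-derived Gli1-Luc reporter cells, 2,000 per well, received compound after 4 h and were treated about 23 h at 37C. Viability measured in the same wells by CellTiter-Fluor fluorescence after 1 h.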

[16] = qHTS assay to identify small molecule antagonists of the sonic hedgehog signaling (Shh) pathway - cell viability counter screen (AID 1259367); also: nearly all actives have a fitted effect of over 55% in size
In short: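 Seed 3T3 Gli1-Luc cells at 2,000 per well; incubate 4 hr; add compound in DMSO, then conditioned medium; incubate at 37C with 5% CO2; add CellTiter-Fluor after 23 hr; read fluorescence 1 hr later.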

[17] = qHTS assay to identify small molecule agonists of the sonic hedgehog signaling (Shh) pathway (AID 1259368; calls by dose curve;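 also: NIH/3T3-derived 3T3Gli1-Luc cells carrying a stable Gli1-driven firefly luciferase reporter; series mostly up to about 92 µM; nearly all actives have a fitted effect of over 15% in size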)
In short: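 NIH/3T3-derived 3T3Gli1-Luc cells with stably integrated Gli1-driven firefly luciferase, 2,000 cells/well, compounds added after 4 hr. Incubated 24 hr at 37C, 5% CO2; luminescence read after 30 min with luciferase reagent at room temperature.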

[18] = qHTS RealTime-Glo MT Cell Viability Assay in HepG2 cells - 0 hour (AID 1224889); also: nearly all actives have a fitted effect of over 50% in size
In short: as §3

[19] = qHTS assay to identify small molecule HDAC inhibitors (AID 1259364); also: top concentration of the series differs between compounds; nearly all actives have a fitted effect of over 45% in size
In short: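 Wild-type HCT-116 cells, plated overnight at 37 C, exposed to compounds 2 hr at 37 C; luminogenic HDAC-Glo substrate then added 30 min at room temperature. Luminescence reports relative endogenous class I/II HDAC activity.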

[20] = A CellTox Green Cytotoxicity Assay to monitor cytotoxicity in HEK293 cells - 16 hour (AID 1224888); also: nearly all actives have a fitted effect of over 35% in size
In short: as §1

Chain of Estrogen receptor (Homo sapiens) (P03372 whole entry, looked up): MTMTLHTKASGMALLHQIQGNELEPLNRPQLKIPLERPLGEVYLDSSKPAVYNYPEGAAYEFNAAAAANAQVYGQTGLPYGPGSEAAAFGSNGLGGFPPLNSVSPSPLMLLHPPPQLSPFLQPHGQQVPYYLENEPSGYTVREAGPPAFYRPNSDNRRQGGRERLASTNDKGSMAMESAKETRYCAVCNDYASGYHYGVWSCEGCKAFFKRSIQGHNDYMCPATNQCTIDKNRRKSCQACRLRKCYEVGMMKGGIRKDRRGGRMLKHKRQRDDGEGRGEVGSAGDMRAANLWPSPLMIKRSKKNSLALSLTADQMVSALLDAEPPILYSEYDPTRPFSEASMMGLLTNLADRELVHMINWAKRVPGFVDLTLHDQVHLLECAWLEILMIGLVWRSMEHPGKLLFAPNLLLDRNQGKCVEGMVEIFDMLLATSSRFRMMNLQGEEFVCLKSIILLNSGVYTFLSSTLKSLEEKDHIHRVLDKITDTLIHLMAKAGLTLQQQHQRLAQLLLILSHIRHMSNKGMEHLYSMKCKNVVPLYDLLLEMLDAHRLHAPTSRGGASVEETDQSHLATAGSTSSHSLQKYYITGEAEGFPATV
Chain of Androgen receptor (Homo sapiens) (P10275 whole entry, looked up): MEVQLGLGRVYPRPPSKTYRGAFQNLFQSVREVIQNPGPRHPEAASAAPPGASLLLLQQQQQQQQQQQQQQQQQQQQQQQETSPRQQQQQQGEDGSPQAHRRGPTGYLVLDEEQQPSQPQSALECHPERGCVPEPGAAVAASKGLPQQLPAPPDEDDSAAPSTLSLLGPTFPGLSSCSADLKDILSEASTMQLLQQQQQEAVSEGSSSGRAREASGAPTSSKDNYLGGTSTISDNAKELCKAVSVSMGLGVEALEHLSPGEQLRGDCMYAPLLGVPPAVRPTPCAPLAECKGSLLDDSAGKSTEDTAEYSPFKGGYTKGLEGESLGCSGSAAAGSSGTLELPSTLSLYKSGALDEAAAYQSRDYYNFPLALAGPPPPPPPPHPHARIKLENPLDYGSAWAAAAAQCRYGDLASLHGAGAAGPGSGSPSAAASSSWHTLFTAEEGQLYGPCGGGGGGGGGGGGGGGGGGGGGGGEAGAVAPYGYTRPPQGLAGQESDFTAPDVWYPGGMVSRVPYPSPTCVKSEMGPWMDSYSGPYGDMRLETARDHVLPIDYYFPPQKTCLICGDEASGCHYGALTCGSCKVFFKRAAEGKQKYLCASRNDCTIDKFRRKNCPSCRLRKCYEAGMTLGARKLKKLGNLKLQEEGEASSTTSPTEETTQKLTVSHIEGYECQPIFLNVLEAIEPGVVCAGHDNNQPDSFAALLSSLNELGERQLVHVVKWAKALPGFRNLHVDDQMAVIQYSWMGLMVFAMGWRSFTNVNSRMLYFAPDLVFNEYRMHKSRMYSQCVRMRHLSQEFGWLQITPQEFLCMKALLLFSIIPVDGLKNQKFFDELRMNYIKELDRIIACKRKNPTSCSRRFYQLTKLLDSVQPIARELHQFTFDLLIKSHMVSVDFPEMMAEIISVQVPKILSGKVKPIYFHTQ

| Compound | Potency [1] | Potency [2] | Potency [3] | Potency [4] | Potency [5] | Potency [6] | Potency [7] | Potency [8] | Potency [9] | Potency [10] | Potency [11] | Potency [12] | Potency [13] | Potency [14] | Potency [15] | Potency [16] | outcome [17] | Potency [18] | Potency [19] | Potency [20] |
| --- | --- | --- | --- | --- | --- | --- | --- | --- | --- | --- | --- | --- | --- | --- | --- | --- | --- | --- | --- | --- |
| CN1CCC(=C2c3ccccc3Sc3ccccc32)CC1 | inactive | inactive | 23.9 µM (active) | inactive | inactive | inactive | inactive | inactive | inactive | inactive | 23.7 µM (active) | inactive | 10 µM (active) | inactive | inactive | inactive | inactive | – | – | – |
| Nc1ncn([C@H]2C[C@H](O)[C@@H](CO)O2)c(=O)n1 | inactive | inactive | inactive | inactive | inactive | inactive | inactive | inactive | inactive | inactive | – | – | – | inactive | – | inactive | inactive | inactive | inactive | – |
| CN(C)c1ccc(CCO)cc1 | inactive | inactive | inactive | inactive | inactive | – | inactive | inactive | – | inactive | – | inactive | – | inactive | inactive | inactive | inactive | inactive | – | inactive |
| CC(C)CC(=O)C1C(=O)c2ccccc2C1=O | inactive | inactive | inactive | inactive | inactive | inactive | – | inactive | inactive | inactive | 48.6 µM (active) | – | – | inactive | inactive | inactive | inactive | inactive | – | inactive |
| O=C(O)C1(C(=O)O)CCC1.[NH2-].[NH2-].[Pt+2] | inactive | inactive | inactive | inactive | inactive | inactive | inactive | inactive | inactive | inactive | – | inactive | – | inactive | – | inactive | inactive | inactive | inactive | – |
| Nc1ccccc1S(=O)(=O)c1ccccc1 | inactive | inactive | inactive | inactive | inactive | inactive | inactive | inactive | inactive | – | – | – | – | inactive | inactive | inactive | inactive | inactive | inactive | – |
| CC(C)(O)c1ccc(CNC(=O)c2cccnc2Oc2ccc(F)cc2)cc1 | inactive | inactive | inactive | inactive | inactive | – | inactive | inactive | inactive | inactive | – | – | – | inactive | inactive | inactive | inactive | inactive | – | inactive |
| COc1cc2nc(N(C)CCCNC(=O)C3CCCO3)nc(N)c2cc1OC (stereo not given) | inactive | inactive | inactive | inactive | inactive | – | inactive | inactive | – | inactive | – | 23.7 µM (active) | inactive | inactive | inactive | inactive | inactive | inactive | – | inactive |

From PubChem BioAssay (Tox21)
